Our source for the Inhibition values is ChEMBL document CHEMBL4513135, “CO-ADD screening of IQOG CSIS (Spain) compounds”.

Measured potencies and affinities stand elsewhere.

One assay relates to Klebsiella pneumoniae. The following applies: Concentration 32 ug.mL-1; ASSAY_TEST Inhibition of Bacterial Growth; detection method Absorption (OD600); MEDIA CAMHB; plate type 384well; NBS; CORNING #3640; time 18 hr.
On to `Cc1ccc(C2c3c(Cl)nnnc3Oc3ccc4ccccc4c32)cc1` (stereo not given), for which the Inhibition – broadly, the change of the read-out against control, counted positive when it falls – was 9.62%.
Same read-out and setting: in the case of `O=Cc1c(-c2ccc(Br)cc2)nc2ccccn12` it was 19.86%.
Still for that read-out and setting: the same measure for `Cc1nc2c3cnn(-c4ccccc4)c3nc(C)n2n1`: 15.01%; for `C#CCNc1nc(N)c(C#N)cc1C#N`: 1.8%; for `Cc1cnc2ccc(Cl)cn12`: 22.77%.
On to `CCC(Cc1ccccc1)NNC(=O)c1cc2ccccc2[nH]1` (stereo not given), for which the Inhibition is reported as -8.95%.
As for `COC(=O)C(=Cc1ccc([N+](=O)[O-])cc1)NC(=O)c1ccccc1`, the Inhibition is on record as 11.76%.
On the same count and under the same terms, in the case of `CCOC(=O)C1=C(C)OC(N)=C(C#N)C1c1ccccc1OC` (stereo not given) it was 15.52%; in that of `N#CC1(Br)C(=NBr)Oc2ccc3ccccc3c2C1c1ccccc1` (stereo not given), -3%; in that of `C#CCN(C)Cc1cc2cc(OCc3ccccc3)ccc2n1C.O=C(O)C(=O)O`, 16.32%.
On to `CCOC(=O)C1=C(C)Nc2nc3c(c(N)c2C1c1ccc([N+](=O)[O-])cc1)CCCC3.Cl` (stereo not given), for which the Inhibition was found to be 18.29%.
For `COc1ccc(C2c3c(ccc4ccccc34)OC(=N)C2(Br)C#N)cc1` (stereo not given), the Inhibition was 10.22%.
Same read-out and setting: in the case of `C#CCNc1ncc(C#N)c(N)n1` it was 3.55%; in that of `C#CCN(C)c1cc(Cl)nc(N)n1`, 16.87%.
Turning to `Cc1nc(NO)c2c(C)nn(-c3ccccc3)c2n1`, the Inhibition stood at 17.6%.
Consider `N#CC1=C(N)Oc2ccc3ccccc3c2C1c1ccc(O)cc1` (stereo not given), for which the Inhibition is reported as 11.07%.
The same measure, in the same setting: the same measure for `COc1nc2nc3c(c(N)c2cc1C#N)CN(Cc1ccccc1)CC3`: 8.31%; for `CCC(CC)NNC(=O)c1c[nH]c2ccccc12.Cl`: 14.64%; for `C=C1CN(C)c2c(C#N)cc(C#N)c(=N)n21`: 9.83%.
Same read-out and setting: in the case of `COc1ccc(C2C(C#N)=C(N)Oc3c2ccc2ccccc32)c(OC)c1` (stereo not given) it was 2.23%.
`C#CCN(C)Cc1cc2cc(O)ccc2n1C.Cl`: the Inhibition was 13.12%.
As for `CSC1=NC2(CC2c2ccccc2)C(=O)N1` (stereo not given), the Inhibition was 20.57%.
Same read-out and setting: the same measure for `CC1Cc2ccccc2N1/N=C/c1ccccc1` (stereo not given): 2.26%.
Still for that read-out and setting: in the case of `C#CCN(C)Cc1cc2cc(OCCCC3CCN(C(=O)OC(C)(C)C)CC3)ccc2n1C` it was -9.9%; in that of `O=C1SC(SCc2ccccc2)=NC1=Cc1ccc2c(c1)OCO2`, -9.46%.
Still for that read-out and setting: the same measure for `Cc1n[nH]c2c1C(c1ccc([N+](=O)[O-])cc1)C(C#N)=C(N)O2` (stereo not given): -7.74%.
For `CC1CC(=O)Nc2c1c(Cl)nc1nc3c(c(N)c21)CCCC3` (stereo not given), the Inhibition stood at 13.46%.
On the same count and under the same terms, in the case of `O=C(N/N=C/c1cccc(Cl)c1)c1cc2ccccc2[nH]1` it was -14.42%; in that of `CCOC(=O)c1cc2cc(O)ccc2n1C(=O)OC(C)(C)C`, 2.98%.
Same read-out and setting: in the case of `N#CC1=C(N)Oc2c(ccc3ccccc23)C1c1c(Cl)cccc1Cl` (stereo not given) it was 5.34%; in that of `COc1ccc2c(c1)cc(C(=O)O)n2C`, 11.78%; in that of `CCOC(=O)CCc1c[nH]c2ccccc12`, -13.33%.
For the compound `Cc1ccc(C2c3c(nc4c(c3N)CCCC4)Oc3ccc4ccccc4c32)cc1` (stereo not given), the Inhibition was 2.87%.
As to `Cc1nn(-c2ccccc2)c2nc(C)n3nc(-c4ccccc4)nc3c12`, the Inhibition was 3.45%.
On the same count and under the same terms, the same measure for `N#Cc1cc(C#N)c(NCCCCC2CCN(Cc3ccccc3)CC2)nc1N`: 18.34%.
In the case of `CCOC(=O)C1=C(C)Oc2nc3c(c(N)c2C1c1nccn1C)CCC3` (stereo not given), the Inhibition is 4.43%.
With `CC/C(C)=N/NC(=O)Cc1c[nH]c2ccccc12`, the Inhibition came to 0.18%.
Still for that read-out and setting: in the case of `CCOC(=O)/C(C#N)=C\c1ccc(Cl)cc1` it was 4.33%; in that of `CCOC(=O)C1=C(C)Nc2nc3c(c(N)c2C1c1cccc(OC)c1)CCCC3` (stereo not given), 2.7%.
As for `COC1=C(C#N)CC(C)C(=O)N1` (stereo not given), the Inhibition is on record as 6.94%.

The next assay relates to Candida albicans. The following applies: 32 ug/mL.
For `Cc1ccc(C2c3c(Cl)nnnc3Oc3ccc4ccccc4c32)cc1` (stereo not given), the Inhibition came to 2.22%.
The same measure, in the same setting: the same measure for `O=Cc1c(-c2ccc(Br)cc2)nc2ccccn12`: 0.21%.
On the same count and under the same terms, in the case of `Cc1nc2c3cnn(-c4ccccc4)c3nc(C)n2n1` it was -1.82%.
On the same count and under the same terms, in the case of `C#CCNc1nc(N)c(C#N)cc1C#N` it was 2.29%; in that of `Cc1cnc2ccc(Cl)cn12`, 0.97%.
Turning to `CCC(Cc1ccccc1)NNC(=O)c1cc2ccccc2[nH]1` (stereo not given), the Inhibition amounted to 1.13%.
Still for that read-out and setting: in the case of `COC(=O)C(=Cc1ccc([N+](=O)[O-])cc1)NC(=O)c1ccccc1` it was 0.51%; in that of `CCOC(=O)C1=C(C)OC(N)=C(C#N)C1c1ccccc1OC` (stereo not given), 23.3%; in that of `N#CC1(Br)C(=NBr)Oc2ccc3ccccc3c2C1c1ccccc1` (stereo not given), 3.44%.
Regarding `C#CCN(C)Cc1cc2cc(OCc3ccccc3)ccc2n1C.O=C(O)C(=O)O`, the Inhibition is 2.13%.
As to `CCOC(=O)C1=C(C)Nc2nc3c(c(N)c2C1c1ccc([N+](=O)[O-])cc1)CCCC3.Cl` (stereo not given), the Inhibition was found to be 1.72%.
The same measure, in the same setting: in the case of `COc1ccc(C2c3c(ccc4ccccc34)OC(=N)C2(Br)C#N)cc1` (stereo not given) it was 17.9%.
Same read-out and setting: in the case of `C#CCNc1ncc(C#N)c(N)n1` it was 2.29%; in that of `C#CCN(C)c1cc(Cl)nc(N)n1`, 11.4%.
Take `Cc1nc(NO)c2c(C)nn(-c3ccccc3)c2n1`: the Inhibition was determined as 0.21%.
On the same count and under the same terms, in the case of `N#CC1=C(N)Oc2ccc3ccccc3c2C1c1ccc(O)cc1` (stereo not given) it was 2.93%.
In the case of `COc1nc2nc3c(c(N)c2cc1C#N)CN(Cc1ccccc1)CC3`, the Inhibition amounted to 1.24%.
`CCC(CC)NNC(=O)c1c[nH]c2ccccc12.Cl`: the Inhibition was 1.1%.
On to `C=C1CN(C)c2c(C#N)cc(C#N)c(=N)n21`, for which the Inhibition amounted to 2.03%.
With `COc1ccc(C2C(C#N)=C(N)Oc3c2ccc2ccccc32)c(OC)c1` (stereo not given), the Inhibition came to 0.21%.
The same measure, in the same setting: in the case of `C#CCN(C)Cc1cc2cc(O)ccc2n1C.Cl` it was 2.77%; in that of `CSC1=NC2(CC2c2ccccc2)C(=O)N1` (stereo not given), -0.24%.
On the same count and under the same terms, the same measure for `CC1Cc2ccccc2N1/N=C/c1ccccc1` (stereo not given): -2.78%.
Consider `C#CCN(C)Cc1cc2cc(OCCCC3CCN(C(=O)OC(C)(C)C)CC3)ccc2n1C`, for which the Inhibition turned out to be 1.82%.
For `O=C1SC(SCc2ccccc2)=NC1=Cc1ccc2c(c1)OCO2`, the Inhibition worked out at 1.96%.
Same read-out and setting: in the case of `Cc1n[nH]c2c1C(c1ccc([N+](=O)[O-])cc1)C(C#N)=C(N)O2` (stereo not given) it was 3.15%; in that of `CC1CC(=O)Nc2c1c(Cl)nc1nc3c(c(N)c21)CCCC3` (stereo not given), 3.48%; in that of `O=C(N/N=C/c1cccc(Cl)c1)c1cc2ccccc2[nH]1`, -0.35%.
Consider `CCOC(=O)c1cc2cc(O)ccc2n1C(=O)OC(C)(C)C`, for which the Inhibition amounted to 1.56%.
Still for that read-out and setting: in the case of `N#CC1=C(N)Oc2c(ccc3ccccc23)C1c1c(Cl)cccc1Cl` (stereo not given) it was -0.77%.
Take `COc1ccc2c(c1)cc(C(=O)O)n2C`: the Inhibition stood at 31.1%.
On the same count and under the same terms, the same measure for `CCOC(=O)CCc1c[nH]c2ccccc12`: 5.29%; for `Cc1ccc(C2c3c(nc4c(c3N)CCCC4)Oc3ccc4ccccc4c32)cc1` (stereo not given): 1.23%; for `Cc1nn(-c2ccccc2)c2nc(C)n3nc(-c4ccccc4)nc3c12`: -2.98%.
For `N#Cc1cc(C#N)c(NCCCCC2CCN(Cc3ccccc3)CC2)nc1N`, the Inhibition stood at 1.01%.
Take `CCOC(=O)C1=C(C)Oc2nc3c(c(N)c2C1c1nccn1C)CCC3` (stereo not given): the Inhibition was -1.64%.
As for `CC/C(C)=N/NC(=O)Cc1c[nH]c2ccccc12`, the Inhibition is -0.57%.
On the same count and under the same terms, in the case of `CCOC(=O)/C(C#N)=C\c1ccc(Cl)cc1` it was -0.09%; in that of `CCOC(=O)C1=C(C)Nc2nc3c(c(N)c2C1c1cccc(OC)c1)CCCC3` (stereo not given), 5.35%.
Same read-out and setting: the same measure for `COC1=C(C#N)CC(C)C(=O)N1` (stereo not given): 1.01%.
